High-throughput results from PubChem BioAssay.
L3MBTL1 inh = qHTS Assay for the Inhibitors of L3MBTL1 | AlphaScreen L3MBTL1–H3K9me1 peptide binding | Potency, µM (series often up to 57.1 µM), for the others: at the highest dose activity, negative = inhibition, actives largely listed as inhibitors | 0.66% of 230,000 active; also: % is scaled to controls: 0 for no effect and ±100 for the full control effect; nearly all actives have a fitted effect of over 60% in size
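AlphaScreen proximity signal between nickel-chelate acceptor and streptavidin donor beads (final 10 ug/mL) reports binding of 50 nM L3MBTL1 to 75 nM biotin-H3 K9me1 peptide; complex incubated with compounds 30 min at room temperature; cefsulodin titration as control.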
GLS inh = qHTS for Inhibitors of Glutaminase (GLS); GLS enzymatic activity, qHTS titration; Potency, µM (doses to about 45.5 µM), without a hit: top-dose activity change, negative = inhibition, actives largely listed as inhibitors; 0.21% of 410,000 active; Glutaminase kidney isoform, mitochondrial (Homo sapiens), O94925; AID 624170, 2012; also: % is scaled to controls: 0 for no effect and ±100 for the full control effect
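hKGA in 45 mM KH2PO4 (pH 8.2), 0.02% Tween-20 with compound, then 1mM L-Glutamine (stock as added) plus glutamate oxidase/HRP/Amplex red coupling mix. Fluorescence read initially and after 30 min at RT; signal change reflects glutamate formation.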
HP1b binding inh = HTS for Inhibitors of HP1-beta Chromodomain Interactions with Methylated Histone Tails; AID 540317, 2011; Potency, µM (highest dose often 114 µM), for inactives: at the highest dose activity change, negative = inhibition, actives largely listed as inhibitors; 0.56% of 390,000 active; Chromobox protein homolog 1 (Homo sapiens), P83916; AlphaScreen HP1-beta / biotin-H3K9me3 peptide binding; also: nearly all actives have a fitted effect of over 70% in size
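AlphaScreen: HP1-beta (50 nM) preformed 30 min with biotin-H3(1-18)K9me3 peptide (50 nM) in PBS pH 7.4, 0.01% Tween-20. Compound added for 30 min at RT, then streptavidin donor/nickel chelate acceptor beads (10 ug/mL) for 30 min.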
G9a block = qHTS Assay for Inhibitors of Histone Lysine Methyltransferase G9a. 8.8% of 350,000 active. G9a H3K9 monomethylation, AlphaScreen, 2 h. Histone-lysine N-methyltransferase EHMT2 (Homo sapiens), Q96KQ7. Potency, µM (titrated, usually from 102 µM), for the others: top-dose activity, negative = inhibition, hits mostly inhibitors; also: % is scaled to controls: 0 for no effect and ±100 for the full control effect; nearly all actives have a fitted effect of over 75% in size
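Enzyme 20 nM + cpd, 15 min RT; add b-H3K9 pep 500 nM / SAM 20 uM; 2 h RT; anti-H3K9me1 Ab 0.5 ug/mL + SA donor / anti-rabbit acceptor beads 20 ug/mL each, 10 min; AlphaScreen read.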
BAZ2B block = qHTS Assay for Inhibitors of BAZ2B. Bromodomain adjacent to zinc finger domain protein 2B (Homo sapiens), Q9UIF8. AlphaScreen BAZ2B-H3K14Ac peptide displacement. Potency, µM (highest dose often 114 µM), inactives show at the top dose activity change, negative = inhibition, most hits filed as inhibitors. 4.4% of 360,000 active. AID 504333, 2011; also: % is scaled to controls: 0 for no effect and ±100 for the full control effect; nearly all actives have a fitted effect of over 60% in size
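Compounds, titrated to a top concentration of 110 uM, were incubated 30 min at room temperature with preformed BAZ2B/acetyl-K14 H3 peptide complex (50 nM each). Proximity signal was measured by AlphaScreen after 20 min with beads.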
JMJD2A Tudor inh = qHTS Assay for Inhibitors of JMJD2A-Tudor Domain; Lysine-specific demethylase 4A (Homo sapiens), O75164; AlphaScreen JMJD2A-Tudor / H3K4me3 peptide binding; Potency, µM (highest dose often 114 µM), inactives show at the top dose activity change, negative = inhibition, usual class: inhibitors; 4.4% of 390,000 active; also: % is scaled to controls: 0 for no effect and ±100 for the full control effect; nearly all actives have a fitted effect of over 50% in size
Target sequence (O75164 whole entry, looked up, the tested form may be a part): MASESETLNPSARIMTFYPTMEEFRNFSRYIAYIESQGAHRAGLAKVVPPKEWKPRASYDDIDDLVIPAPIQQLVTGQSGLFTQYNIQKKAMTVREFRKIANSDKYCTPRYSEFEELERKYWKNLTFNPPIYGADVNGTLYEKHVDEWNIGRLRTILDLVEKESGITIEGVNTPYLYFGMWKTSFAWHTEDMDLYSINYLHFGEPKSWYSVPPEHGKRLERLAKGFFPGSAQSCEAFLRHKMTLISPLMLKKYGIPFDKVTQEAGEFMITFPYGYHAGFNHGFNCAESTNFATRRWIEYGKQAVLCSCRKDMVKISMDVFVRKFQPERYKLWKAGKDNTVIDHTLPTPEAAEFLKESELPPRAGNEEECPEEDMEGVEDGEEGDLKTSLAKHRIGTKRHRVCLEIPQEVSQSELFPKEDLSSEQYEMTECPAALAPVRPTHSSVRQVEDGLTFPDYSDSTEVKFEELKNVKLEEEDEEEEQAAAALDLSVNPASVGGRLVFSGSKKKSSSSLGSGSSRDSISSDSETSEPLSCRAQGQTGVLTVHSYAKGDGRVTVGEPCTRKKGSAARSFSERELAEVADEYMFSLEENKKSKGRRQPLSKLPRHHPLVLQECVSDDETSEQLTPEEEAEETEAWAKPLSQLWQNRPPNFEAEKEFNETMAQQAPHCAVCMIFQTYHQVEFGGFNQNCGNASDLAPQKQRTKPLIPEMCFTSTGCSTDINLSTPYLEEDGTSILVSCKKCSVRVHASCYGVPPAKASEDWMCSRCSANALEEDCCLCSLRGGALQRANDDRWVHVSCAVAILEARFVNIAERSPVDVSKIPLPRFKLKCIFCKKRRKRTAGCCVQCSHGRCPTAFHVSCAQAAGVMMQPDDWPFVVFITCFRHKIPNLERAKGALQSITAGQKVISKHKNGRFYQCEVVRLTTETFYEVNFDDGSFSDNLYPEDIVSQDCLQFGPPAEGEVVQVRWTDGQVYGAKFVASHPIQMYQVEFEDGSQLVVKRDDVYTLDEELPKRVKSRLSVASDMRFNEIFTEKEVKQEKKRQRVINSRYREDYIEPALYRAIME
Numbers without * were called inactive; ? = inconclusive; / = no result given; [ ] = another dose, or the depositor's remark. In the library only some 10% were active in any assay of this set; here they are far more common. Calls follow the shape of the dose curve; as a rule, active = well fitted curve in the direction sought with a large enough effect; inconclusive = small, poorly fitted or top-dose-only effect, or another doubt; inactive = no such curve, though single readings can be large; an effect the other way counts as inactive or inconclusive. Potency is read from the fitted curve at half-maximal effect.

SMILES	L3MBTL1 inh	GLS inh	HP1b binding inh	G9a block	BAZ2B block	JMJD2A Tudor inh
O=C(O)CCN1C(=O)/C(=C2\C(=O)N(Cc3ccccc3Cl)c3ccccc32)SC1=S	/	/	/	?	7.94µM*	/
O=C(CSc1nccn1-c1ccc(Cl)cc1)N1CCCc2ccccc21	-20.4%	-6.4%	?	50.1µM*	35.5µM*	?
COc1ccc(N2CCN(CCCNC(=O)c3cnn(-c4ccc(C)cc4)c3-n3cccc3)CC2)cc1	/	-6.0%	1.9%	?	?	?
Cc1ccc(C)c(-n2nnnc2SCC(=O)c2ccc3c(c2)NC(=O)CO3)c1	0.8%	-9.7%	38.8%	50.1µM*	?	-14.5%[57.1 µM]
COc1ccccc1NC(=O)CN1CCN(CC(=O)Nc2ccccc2F)CC1	/	11.4%	45.7%	/	/	-9.6%[11.4 µM]
CC1=C(c2ccc(C)c(C)c2)S(=O)(=O)N=C1N1CCC(C(=O)N2CCCCC2)CC1	/	0.0%	-10.4%	12.2%[59 µM]	-8.8%	-11.0%
CC(C)(C)Nc1nc(C#N)nc(Nc2ccccc2)n1	/	/	/	/	/	-11.7%
O=C(Nc1nccs1)c1ccc(-c2cccc([N+](=O)[O-])c2)o1	/	-0.8%	?	-4.7%[59 µM]	-29.0%	56.2µM*
Cc1nc([N+](=O)[O-])c(Br)n1CC(=O)c1ccc(Cl)cc1	/	-18.3%	25.3%	50.1µM*	-1.9%	-24.2%
COc1ccc(-c2sc3ccccc3c2-c2ccc(OCCN(C)C)cc2)cc1	-0.2%	-2.0%	?	/	/	35.5µM*
O=C(Nc1cccc([N+](=O)[O-])c1)c1ccc2ccccc2c1O	-27.7%	-22.4%	7.2%	15.8µM*	-28.6%	-11.0%
CN(C)c1ncc2ncc(=O)n(Cc3cccs3)c2n1	/	/	/	13.6%[12.7 µM]	/	/
COc1cc(NC(=O)c2c(-c3ccc(C)cc3)nnc3ccccc23)cc(OC)c1OC	/	5.8%	20.2%	10.9%[59 µM]	-0.8%	-3.2%
N#CC1=C(N)Oc2c(oc(CO)cc2=O)C1c1ccsc1 (stereo not given)	/	4.0%	13.7%	31.6µM*	50.1µM*	-15.7%[57.1 µM]
CCn1c(C)[n+](CCOCC[n+]2c(C)n(CC)c3cc(Cl)c(Cl)cc32)c2cc(Cl)c(Cl)cc21	/	0.6%	-3.1%	?	0.2%	22.4µM*
CN(CC(=O)Nc1ccc(F)cc1)C(=O)CCc1nc2sc3c(c2c(=O)[nH]1)CCCC3	?	-8.0%	14.8%	56.2µM*	-3.8%	-29.7%
COC(=O)/C=C1\SC(N2CCOCC2)=C(c2ccc(OC)cc2)C1=O	-8.2%	3.2%	-9.4%	2µM*	44.7µM*	-13.2%
COc1ccc(C(=O)N2CCN(S(=O)(=O)c3ccccc3)CC2)c(OC)c1	-5.4%[11.4 µM]	-2.3%	23.2%	-5.3%[59 µM]	-2.6%	-23.7%
COc1ccc(C2NC(=O)C(C#N)=C(S)N2c2cccc(C)c2)cc1OC (stereo not given)	5.0%	4.9%	23.1%	39.8µM*	-35.4%	-18.2%[57.1 µM]
Cc1nc2ccccn2c1-c1ccnc(=S)[nH]1	4.0%	?	40.1%	10µM*	-30.1%	-24.1%
CCN(CC)C(=O)CC(c1ccc(OC)cc1)c1c(OC)cc(OC)c2c(-c3ccccc3)cc(=O)oc12 (stereo not given)	/	/	4.7%	/	/	?
COc1ccc(CCC(C)NCc2cccc(Br)c2)cc1 (stereo not given)	6.0%	-0.1%	55.3%	/	-5.9%	1.7%
O=C1CC(c2ccco2)CC2=C1C(c1ccncc1)n1nc(C(F)(F)F)nc1N2 (stereo not given)	/	/	32.6%	/	/	-13.7%
COC(=O)c1cc2occc2n1CC(=O)Nc1ccc(N(C)C)cc1	/	24.8%	14.2%	?	-34.6%	-22.5%
CCC(=O)Nc1ccc(NC(=O)c2ccccn2)cn1	-1.5%	4.0%	16.6%	?	5.7%	-13.2%
SMILES	L3MBTL1 inh	GLS inh	HP1b binding inh	G9a block	BAZ2B block	JMJD2A Tudor inh
COCCn1c(SCC(=O)c2ccc(F)cc2)nc2cc(C(=O)NC3CCCC3)ccc2c1=O	/	3.7%	25.3%	7.9%[59 µM]	3.8%	-7.5%
CO/N=C(/C(=O)N[C@@H]1C(=O)N2C(C(=O)[O-])=C(C[n+]3ccn4ncccc43)CS[C@H]12)c1nsc(N)n1	/	-24.1%	/	/	/	/
Cc1[nH]n(-c2ccccc2)c(=O)c1/C=N/NC(=O)c1ccc(O)cc1O	/	7.5%	57.0%	?	25.1µM*	22.4µM*
COc1ccc(C2/C=C\CN([S+](=O)([O-])c3ccc4ccccc4c3)C(C)C(=O)N2Cc2ccc(F)cc2)cc1 (stereo not given)	/	/	15.6%	/	/	-25.5%
Cn1nnc(NC(=S)NC(=O)Cc2ccccc2)n1	8.6%	26.7%	79.4µM*	2.82µM*	35.5µM*	22.4µM*
COc1ccc(N2CCN(C(=O)c3cc(=O)c4cc(C)c(C)cc4o3)CC2)cc1	/	37.0%	6.0%	6.1%	-9.0%	56.2µM*
CCNCc1nc2cc(OC)c(OC)cc2c(=O)[nH]1	/	5.0%	33.3%	?	50.1µM*	-13.5%
CCOc1ccccc1NC1c2ccccc2C(=O)N1c1cccnc1 (stereo not given)	/	19.9%	6.8%	79.4µM*	7.2%	-16.0%
CCOc1ccc(C2C(C(=O)c3ccc(C)o3)=C(O)C(=O)N2c2cc(C)on2)cc1OC (stereo not given)	/	8.6%	10.5%	50.1µM*	-26.2%[57.1 µM]	-34.1%
O=C(CSc1nn(-c2ccc(F)cc2)c(=S)s1)N1CCN(C(=O)c2ccco2)CC1	2.5%	3.3%	36.4%	-5.6%	0.1%	-24.9%
COc1c(Cl)cc(Cl)cc1CNCc1ccccc1	26.7%	4.5%	83.1%	20.1%	6.4%	24.1%
COc1ccc(/C=C2\CCC(C3CCCC3)C2=O)c(OC)c1 (stereo not given)	/	-6.8%	42.8%	10.1%	12.3%	5.7%
CCN(CC)C(=O)c1sc(NC(=O)c2ccoc2C)c(C(=O)OC)c1C	-3.5%	-13.5%	?	12.6µM*	0.5%	-28.7%
COc1ccc(N2CCN(C(=O)CN(c3ccc(OC)cc3)S(=O)(=O)c3ccccc3)CC2)cc1	/	18.3%	-18.3%	39.8µM*	?	?
CCOc1ccccc1CNC(=O)C1CCN(c2nnc(-n3c(C)ccc3C)s2)CC1	/	1.3%	13.3%	-14.4%[59 µM]	-24.6%	-21.1%
